Compounds with a hit are over-represented: about 2.4% of the library has one in this group of screens.
Pol eta inh: blocks human DNA polymerase eta activity; AID 588591; Potency, µM (titrated, usually from 114 µM), hits mostly inhibitors; actives 1.2% (n = 390,000); recombinant Pol eta, fluorescent DNA replication assay; Q9Y253
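Pol eta (10 nM) was preincubated with compounds for 15 min at room temperature, after which fluorescent replication substrate (50 nM final) was added to start the reaction. Fluorescence was read kinetically at 0 and 10 min.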
Pol beta inh: inhibitors of human DNA polymerase beta; Potency, µM (top dose mostly 114 µM), most hits filed as inhibitors; actives 1.3% (n = 340,000); P06746; AID 485314; Pol beta primer extension/strand displacement, fluorescence kinetic
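Homogeneous kinetic assay of primer extension and strand displacement by 10 nM Pol beta, preincubated 15 min at room temperature with compound before 50 nM substrate (final) was added. Read at 0 and 10 min; four-parameter Hill fit.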
WRN helicase inh: blocks human WRN helicase; Q14191; WRN helicase unwinding, fluorescent forked duplex, kinetic; Potency, µM (doses to about 114 µM), most hits filed as inhibitors; actives 0.46% (n = 360,000); further: nearly all actives have a fitted effect of over 55% in size
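WRN at 20 nM final was preincubated with compound for 15 min at room temperature; reaction started with 100 nM forked duplex oligonucleotide carrying fluorophore and quencher plus 2 mM ATP (final). Unwinding followed kinetically by red fluorescence (ex 525/em 598 nm).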
FEN1 inhibitor: human FEN1 inhibition; P39748; Recombinant FEN1 flap cleavage, fluorescence, 15 min; Potency, µM (highest dose often 114 µM), most hits filed as inhibitors; actives 0.35% (n = 390,000); AID 588795; further: nearly all actives have a fitted effect of over 65% in size
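FEN1 at 10 nM, compound pretreatment for 15 min (room temperature), 50 nM final substrate to initiate; endpoint reads at 0 and 15 min; DMSO-only plates used as vehicle background.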
Pol iota inh: blocks human DNA polymerase iota activity. Q9UNA4. Pol iota fluorescent replication assay, 10 min. Potency, µM (highest dose often 115 µM), most hits filed as inhibitors. actives 1% (n = 390,000)
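Fluorescent replication assay read twice, at 0 min and 10 min after adding 50 nM (final) substrate. Enzyme (10 nM) and compounds were first incubated 15 min at room temperature; enzyme-free buffer wells were negative controls.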
POLK inh: blocks human DNA polymerase kappa activity; purified Pol kappa, fluorescent DNA synthesis assay, 10 min; Potency, µM (top dose mostly 107 µM), hits mostly inhibitors; actives 0.53% (n = 400,000); AID 588579
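Readout: fluorescence, taken kinetically at 0 and 10 min. Conditions: 10 nM Pol kappa, 15 min RT compound preincubation, 50 nM substrate final. Controls: enzyme-free buffer wells.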
Large screens that a line does not name were inactive. The call rests on the fitted dose curve; in most records, active means well fitted curve in the direction sought with a large enough effect; inconclusive means small, poorly fitted or top-dose-only effect, or another doubt; inactive means no such curve, though single readings can be large; an effect the other way counts as inactive or inconclusive.

Cn1c(N)c(C(=O)COC(=O)c2cc(-c3ccco3)nc3ccccc23)c(=O)n(Cc2ccccc2)c1=O	Pol beta inh 20µM (no result: Pol eta inh, WRN helicase inh, FEN1 inhibitor, Pol iota inh, POLK inh)
CCC(CC)C(=O)Nc1ccccc1SCc1cc(=O)c2cccc(C)c2[nH]1	none (no result: WRN helicase inh)
CCC[N+](C)(C)c1ccc(/C=C/c2ccncc2)cc1	FEN1 inhibitor inconclusive, Pol iota inh inconclusive (no result: Pol eta inh, Pol beta inh, WRN helicase inh)
O=c1[nH]sc2ccccc12	WRN helicase inh 32µM, FEN1 inhibitor inconclusive, Pol iota inh 25µM
Cc1c(N=Cc2cc3c(cc2[N+](=O)[O-])OCO3)cccc1[N+](=O)[O-]	Pol eta inh inconclusive, FEN1 inhibitor inconclusive, Pol iota inh 7.9µM, POLK inh 45µM (no result: Pol beta inh)
CNC(=O)c1ccsc1NC(=O)c1sc2ccccc2c1Cl	Pol eta inh inconclusive, Pol beta inh 14µM, Pol iota inh inconclusive, POLK inh inconclusive
Cc1cccc(C(=O)OCC(=O)c2ccc(CC(=O)N3CCOCC3)s2)c1C	Pol eta inh 10µM, WRN helicase inh inconclusive, POLK inh 79.4µM (no result: Pol beta inh)
COc1cccc(NC(=O)CN2C(=O)CSc3ccc(S(=O)(=O)N4CCCC4)cc32)c1	none (no result: WRN helicase inh)
O=C(Nc1cnn(Cc2ccc(F)cc2)c1)C(c1ccccc1)c1ccccc1	Pol iota inh 79.4µM
Cc1ccc(CNc2ccc(-c3nc(-c4ccco4)no3)cc2[N+](=O)[O-])cc1	none (no result: WRN helicase inh)
Cc1nc(SC(C)C(=O)Nc2ccccc2Cl)cc(-c2ccccc2)n1 (configuration not stated)	none (no result: WRN helicase inh)
O=C(CCc1nc2sc3c(c2c(=O)[nH]1)CCCC3)N1CCN(c2ccccc2)CC1	Pol eta inh 79µM, Pol iota inh 45µM, POLK inh inconclusive (no result: Pol beta inh)
O=C(NCCc1ccccc1Cl)c1ccc2c(c1)nc1n2CCCCC1	none (no result: WRN helicase inh)
COc1cccc(NC(=O)NNC(=O)COc2ccc3ccccc3c2)c1	none
O=C(COC(=O)c1ccc(S(=O)(=O)N2CCCCC2)cc1)NCc1ccco1	Pol eta inh inconclusive, Pol beta inh 39.8µM, Pol iota inh inconclusive, POLK inh inconclusive
COc1ccccc1Cc1nc2ccccc2nc1SCC(=O)N(C)c1ccc(F)cc1	none (no result: WRN helicase inh)
CSc1cccc(NC(=O)Nc2ccccc2OCc2cc(=O)n3cc(C)ccc3n2)c1	none (no result: WRN helicase inh)
CCN1/C(=C\C(=S)Nc2ccccc2)Sc2ccccc21	none
Nc1ccc[n+](CC(=O)c2ccc(F)cc2)c1	none (no result: Pol eta inh, Pol beta inh, WRN helicase inh)
Cc1cc(F)ccc1NC(=O)CN(C)S(=O)(=O)c1ccc(C(=O)N2CCOCC2)s1	none (no result: WRN helicase inh)
O=C(COC(=O)c1ccc(S(=O)(=O)NCc2ccco2)cc1)NCCC1=CCCCC1	Pol eta inh inconclusive, Pol beta inh 44.7µM, Pol iota inh inconclusive, POLK inh inconclusive
CCOC(=O)/C=C1\SCC(=O)N1CC(O)CN1C(=O)CS/C1=C\C(=O)OCC	none
N#CC1=C(N)Oc2n[nH]c(-c3cccs3)c2C1c1ccoc1 (configuration not stated)	Pol eta inh inconclusive, WRN helicase inh 45µM, FEN1 inhibitor inconclusive, Pol iota inh inconclusive
O=C(Cn1c(SCC(=O)Nc2ccc(F)cc2)nc2ccccc21)NCc1ccc(Cl)cc1	Pol beta inh inconclusive, Pol iota inh inconclusive (no result: WRN helicase inh)
COc1cccc(=O)c2c(C)n(CC(=O)c3ccccc3)c(C)c12	Pol eta inh inconclusive, Pol beta inh 22µM, Pol iota inh inconclusive
O=C1NC[C@H](CCCCN2C[C@H](Cc3ccccc3)N(CCC3CCCCC3)C(=O)C2=O)N(CCc2ccccc2)C1=O	none (no result: Pol eta inh, Pol beta inh, FEN1 inhibitor, Pol iota inh, POLK inh)
Cc1cc(=O)[nH]c2c(N=Nc3ccc(O)cc3)c(N)nn12	WRN helicase inh inconclusive, Pol iota inh inconclusive, POLK inh 89µM
O=C(NC(c1ccc(F)cc1)c1ccc2ccccc2n1)C1CCN(Cc2cccc(C(F)(F)F)c2)CC1 (configuration not stated)	none (no result: Pol eta inh, Pol beta inh, FEN1 inhibitor, Pol iota inh, POLK inh)
O=C(CSCC(=O)c1ccc([N+](=O)[O-])cc1)c1ccc([N+](=O)[O-])cc1	none (no result: Pol eta inh, Pol beta inh, FEN1 inhibitor, Pol iota inh, POLK inh)
COCCn1c(=O)c(-c2ccc(F)cc2)nc2cnc(N(C)C)nc21	none (no result: Pol eta inh, Pol beta inh, WRN helicase inh, FEN1 inhibitor, Pol iota inh)
N=c1nc(-c2ccccc2)n(-c2ccccc2)s1	FEN1 inhibitor 89.1µM (no result: Pol eta inh, Pol beta inh, WRN helicase inh)
COc1ccccc1N1CCN(C(=O)C(C)CS(=O)(=O)c2ccc3c(c2)NC(=O)CS3)CC1 (configuration not stated)	Pol beta inh 8.9µM
Cc1ccc(-c2nc(=Nc3ccccc3)sn2-c2ccccc2)cc1	none (no result: Pol eta inh, Pol beta inh, WRN helicase inh)

Screening results: PubChem BioAssay, National Center for Advancing Translational Sciences (NCATS)
